Measurements from PubChem BioAssay (Tox21).
Results filed as inconclusive are left out. Calls of active or inactive are those of the source. Unless noted, calls come from the whole dose curve; as a rule, active = well fitted curve in the direction sought with a large enough effect in the repeat runs; inconclusive = weak or mixed curves; inactive = no such curve, though single readings can be large; an effect the other way counts as inactive or inconclusive.

Assays:
[1] = qHTS assay to identify small molecule agonists or antagonists of the thyroid stimulating hormone receptor (TSHR) signaling pathway - wild type cell line counter screen (AID 1259384; calls by dose curve)
Outline: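 Wild-type HEK293 cells were plated 18 h at 37 C/5% CO2, pin-dosed with compound plus Ro20-1724 medium, held 30 min at room temperature, then given cAMP-d2 and anti-cAMP-cryptate; fluorescence was read after 1 h. Fifteen concentrations, triplicate.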

[2] = molecular target: Thyrotropin receptor (Homo sapiens) (UniProt P16473); experiment: qHTS assay to identify small molecule antagonists of the thyroid stimulating hormone receptor (TSHR) signaling pathway (AID 1259385; calls by dose curve; note: nearly all actives have a fitted effect of over 20% in size)
Outline: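 TSHR-HEK293 cells were plated and held 18 h at 37C/5% CO2, then given compound plus Ro20-1724 and stimulated with TSH at 1.5 ng/mL final. After 30 min at room temperature, cAMP was detected with cAMP-d2/anti-cAMP-cryptate (1 h) by fluorescence.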

[3] = qHTS assay to identify small molecule agonists of the estrogen receptor alpha (ER-alpha) signaling pathway in the presence of an antagonist - cell viability counter screen (AID 1259386);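 note: series mostly up to about 92 µM; cells exposed to compounds for 22 h at 37 °C before the viability read; nearly all actives have a fitted effect of over 30% in size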
Outline: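 Cytotoxicity was measured in parallel with the ERE-luciferase agonist screen, in the same wells. The cells were VM7Luc4E2, which endogenously express ER-alpha, and treatment was with compounds plus 10.0nM ICI-182,780 for 22hr.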

[4] = molecular target: Progesterone receptor (Homo sapiens) (UniProt P06401); experiment: qHTS assay to identify small molecule agonists of the progesterone receptor (PR) signaling pathway (AID 1346784; calls by dose curve; note: nearly all actives have a fitted effect of over 30% in size)
Outline: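 Seed PR-UAS-bla HEK 293T cells (2% charcoal-stripped FBS), incubate 6 hr at 37C; add compounds in DMSO, 16 hr at 37C; add LiveBLAzer B/G substrate, 2 hr RT; read fluorescence intensity.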

[5] = qHTS assay to identify small molecule antagonists of the TGF-beta/Smad signaling pathway - cell viability counter screen (AID 1346824); note: nearly all actives have a fitted effect of over 50% in size
Outline: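 SBE-bla HEK 293T cells were plated overnight at 37 C, then given compounds in DMSO plus TGF-beta1 (added as 0.25 ng/mL solution) for 5 hr. After the bla read, CellTiter-Glo was added to the same wells and luminescence read after 30 min at room temperature.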

[6] = qHTS assay to identify small molecule agonists of the TGF-beta/Smad signaling pathway - cell viability counter screen (AID 1346829); note: top concentration of the series differs between compounds; nearly all actives have a fitted effect of over 45% in size
Outline: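 CellTiter-Glo luminescence readout; SBE-bla HEK 293T cells, overnight plating, compound 5 hr at 37 C/5% CO2, then bla substrate 2 hr RT, then CellTiter-Glo 30 min RT.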

[7] = qHTS assay to identify small molecule agonists of the TGF-beta/Smad signaling pathway (AID 1346859; active = well fitted activation curve with a large enough effect in the signal ratio in the repeat runs, not every such curve was filed as active; the % refers to the signal ratio; note: series mostly up to about 77 µM)
Outline: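 Beta-lactamase reporter activity downstream of Smad binding elements was measured in stably transfected HEK 293T cells; compounds were incubated for 5 hr, substrate for 2 hr at room temperature.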

[8] = molecular target: Thyrotropin-releasing hormone receptor (Homo sapiens) (UniProt P34981); experiment: qHTS assay to identify small molecule antagonists of the thyrotropin-releasing hormone receptor (TRHR) signaling pathway (AID 1346877; active = well fitted inhibition curve with a large enough effect in the repeat runs, not every such curve was filed as active; note: series mostly up to about 51 µM)
Outline: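 Antagonism is measured as suppression of the calcium response to 1 nM TRH in TRHR-HEK293 cells that have been dye-loaded for 2 h at 37 °C after overnight plating. Each compound is tested at 15 concentrations in triplicate.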

[9] = molecular target: Thyrotropin-releasing hormone receptor (Homo sapiens) (UniProt P34981); experiment: qHTS assay to identify small molecule agonists of the thyrotropin-releasing hormone receptor (TRHR) signaling pathway (AID 1346891; calls by dose curve;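 note: HEK293 cells expressing TRHR with calcium dye readout; series mostly up to about 58 µM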)
Outline: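 Overnight-plated (18 h, 37 °C, 5% CO2) TRHR-Hek293 cells; 2 h calcium dye at 37 °C; compound in DMSO; 3-min kinetic fluorescence read.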

[10] = Human pregnane X receptor (PXR) small molecule agonists, qHTS cell viability counter screen (AID 1346977); note: nearly all actives have a fitted effect of over 50% in size
Outline: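 After a 5hr pre-incubation, PXR-Luc HepG2 cells received compounds plus positive control in DMSO and were kept 24hr at 37C. Cell viability was quantified by fluorescence from CellTiter-Fluor added for the final hour.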

[11] = Caspase-3/7 induction in HepG2 cells by small molecules, qHTS assay (AID 1346978); note: nearly all actives have a fitted effect of over 15% in size
Outline: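 Wild-type HepG2 cells (2,000/well) were settled 5 h at 37 C, 5% CO2, then exposed to compounds in DMSO for 17 h. Caspase-3/7 activity was read by luminescence 30 min after adding Caspase-Glo 3/7 reagent at room temperature.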

[12] = Caspase-3/7 induction in CHO-K1 cells by small molecules, qHTS cell viability counter screen (AID 1346979); note: nearly all actives have a fitted effect of over 35% in size
Outline: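 Multiplexed with Caspase-Glo 3/7 in CHO-K1 cells, this counter screen added CellTiter-Fluor after 16hr of compound exposure and recorded fluorescence 1hr later.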

[13] = Caspase-3/7 induction in CHO-K1 cells by small molecules, qHTS assay (AID 1346980); note: nearly all actives have a fitted effect of over 15% in size
Outline: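 Wild-type cells were seeded at 1,500 per well and settled 5 hr at 37 C, 5% CO2, then exposed to DMSO-dissolved compounds for 17 hr. Caspase-Glo 3/7 reagent was added, and luminescence was read after 30min at room temperature.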

[14] = Caspase-3/7 induction in HepG2 cells by small molecules, qHTS cell viability counter screen (AID 1346981); note: series mostly up to about 92 µM; nearly all actives have a fitted effect of over 30% in size
Outline: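 Cell viability is measured as a cytotoxicity counter screen alongside the Caspase-Glo 3/7 readout in identical wells. Wild-type HepG2 cells are treated with test compounds for 16 hr at 37 C before CellTiter-Fluor addition and a 1-hr incubation.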

[15] = molecular target: Progesterone receptor (Homo sapiens) (UniProt P06401); experiment: qHTS assay to identify small molecule antagonists of the progesterone receptor (PR) signaling pathway (AID 1346795; active = well fitted inhibition curve with a large enough effect in the signal ratio in the repeat runs, not every such curve was filed as active; the % refers to the signal ratio)
Outline: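 Screening used a GripTite HEK293T line with PR-responsive UAS-beta-lactamase. Cells were challenged with compound in the presence of 1 nM R5020 final for 16 hr at 37C; B/G FRET substrate, 2 hr room temperature, fluorescence.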

[16] = qHTS assay to identify small molecule antagonists of the progesterone receptor (PR) signaling pathway - cell viability counter screen (AID 1346798); note: series mostly up to about 92 µM; nearly all actives have a fitted effect of over 50% in size
Outline: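 Measures cytotoxicity in parallel with the PR antagonist reporter read: HEK293T PR-UAS-bla cells get compound and R5020 for 16 hr, and remaining viable cells are quantified by CellTiter-Glo luminescence.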

[17] = qHTS assay to identify small molecule agonists of the progesterone receptor (PR) signaling pathway - cell viability counter screen (AID 1346799; calls by dose curve; note: nearly all actives have a fitted effect of over 45% in size)
Outline: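 Using the same plates as the PR reporter screen, HEK293T PR-UAS-bla cells received compounds for 16 hr at 37C and were then lysed with CellTiter-Glo; luminescence was read 30 min later at room temperature.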

[18] = molecular target: Estrogen receptor (Homo sapiens) (UniProt P03372); experiment: qHTS assay to identify small molecule agonists of the estrogen receptor alpha (ER-alpha) signaling pathway in the presence of an antagonist (AID 1259383; calls by dose curve; note: top concentration of the series differs between compounds; nearly all actives have a fitted effect of over 15% in size)
Outline: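 Agonist-mode confirmation in the presence of the ER antagonist ICI-182,780 at 10.0nM final. Breast-derived VM7Luc4E2 reporter cells were exposed to compounds for 22hr, and ERE-driven luciferase was quantified by luminescence.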
% is set by controls: 0 for no effect and ±100 for the full control effect.

Sequence of Thyrotropin-releasing hormone receptor (Homo sapiens) (P34981 whole entry, looked up): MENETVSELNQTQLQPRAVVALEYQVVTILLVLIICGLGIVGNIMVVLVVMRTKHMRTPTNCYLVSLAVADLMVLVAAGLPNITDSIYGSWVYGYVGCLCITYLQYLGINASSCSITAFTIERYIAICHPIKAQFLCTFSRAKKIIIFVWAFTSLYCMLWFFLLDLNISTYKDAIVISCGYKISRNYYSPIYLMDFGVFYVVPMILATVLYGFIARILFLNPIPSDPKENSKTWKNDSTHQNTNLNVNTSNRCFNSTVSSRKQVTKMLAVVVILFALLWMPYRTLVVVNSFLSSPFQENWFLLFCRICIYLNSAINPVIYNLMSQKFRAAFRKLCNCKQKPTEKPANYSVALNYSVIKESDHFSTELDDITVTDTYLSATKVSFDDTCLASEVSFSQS
Sequence of Estrogen receptor (Homo sapiens) (P03372 whole entry, looked up): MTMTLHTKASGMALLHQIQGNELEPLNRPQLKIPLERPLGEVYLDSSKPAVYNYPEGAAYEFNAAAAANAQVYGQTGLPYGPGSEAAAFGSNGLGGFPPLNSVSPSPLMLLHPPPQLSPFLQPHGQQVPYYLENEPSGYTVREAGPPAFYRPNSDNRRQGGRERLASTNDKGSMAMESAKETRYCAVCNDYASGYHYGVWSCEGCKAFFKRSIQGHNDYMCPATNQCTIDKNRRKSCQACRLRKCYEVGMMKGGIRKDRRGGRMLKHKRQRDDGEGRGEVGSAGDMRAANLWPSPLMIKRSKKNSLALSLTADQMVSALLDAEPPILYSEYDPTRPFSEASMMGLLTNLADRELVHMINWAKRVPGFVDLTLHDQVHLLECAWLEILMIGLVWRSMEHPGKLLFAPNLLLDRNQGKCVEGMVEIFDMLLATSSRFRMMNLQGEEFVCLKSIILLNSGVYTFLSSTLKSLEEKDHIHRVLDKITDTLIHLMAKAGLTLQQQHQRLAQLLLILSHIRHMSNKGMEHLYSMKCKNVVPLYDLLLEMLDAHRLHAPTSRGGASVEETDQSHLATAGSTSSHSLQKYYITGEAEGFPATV
Sequence of Progesterone receptor (Homo sapiens) (P06401 whole entry, looked up): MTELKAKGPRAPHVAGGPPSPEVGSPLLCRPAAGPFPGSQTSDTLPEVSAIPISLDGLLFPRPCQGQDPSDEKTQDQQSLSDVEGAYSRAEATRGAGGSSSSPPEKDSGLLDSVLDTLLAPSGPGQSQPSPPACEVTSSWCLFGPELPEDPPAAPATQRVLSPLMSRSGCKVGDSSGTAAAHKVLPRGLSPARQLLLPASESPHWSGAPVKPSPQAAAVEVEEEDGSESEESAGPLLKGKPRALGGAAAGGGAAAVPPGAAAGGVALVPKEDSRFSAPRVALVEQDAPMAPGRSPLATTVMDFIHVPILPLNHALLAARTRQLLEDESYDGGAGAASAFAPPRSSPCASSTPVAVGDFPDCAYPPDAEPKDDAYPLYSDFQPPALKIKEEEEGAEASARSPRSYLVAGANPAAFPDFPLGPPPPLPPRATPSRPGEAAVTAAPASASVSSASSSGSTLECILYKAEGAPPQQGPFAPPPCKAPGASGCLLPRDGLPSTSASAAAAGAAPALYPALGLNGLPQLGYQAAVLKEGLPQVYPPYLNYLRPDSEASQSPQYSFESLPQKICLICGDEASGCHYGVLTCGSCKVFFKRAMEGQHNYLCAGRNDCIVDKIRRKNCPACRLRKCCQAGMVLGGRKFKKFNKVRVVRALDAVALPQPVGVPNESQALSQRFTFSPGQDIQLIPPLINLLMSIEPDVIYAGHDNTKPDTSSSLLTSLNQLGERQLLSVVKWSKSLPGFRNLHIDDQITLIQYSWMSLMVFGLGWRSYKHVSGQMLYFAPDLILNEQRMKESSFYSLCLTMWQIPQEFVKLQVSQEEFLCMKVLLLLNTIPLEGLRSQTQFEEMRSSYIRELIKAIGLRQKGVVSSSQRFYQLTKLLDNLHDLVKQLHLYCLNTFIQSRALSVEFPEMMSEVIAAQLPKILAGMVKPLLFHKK
Sequence of Thyrotropin receptor (Homo sapiens) (P16473 whole entry, looked up): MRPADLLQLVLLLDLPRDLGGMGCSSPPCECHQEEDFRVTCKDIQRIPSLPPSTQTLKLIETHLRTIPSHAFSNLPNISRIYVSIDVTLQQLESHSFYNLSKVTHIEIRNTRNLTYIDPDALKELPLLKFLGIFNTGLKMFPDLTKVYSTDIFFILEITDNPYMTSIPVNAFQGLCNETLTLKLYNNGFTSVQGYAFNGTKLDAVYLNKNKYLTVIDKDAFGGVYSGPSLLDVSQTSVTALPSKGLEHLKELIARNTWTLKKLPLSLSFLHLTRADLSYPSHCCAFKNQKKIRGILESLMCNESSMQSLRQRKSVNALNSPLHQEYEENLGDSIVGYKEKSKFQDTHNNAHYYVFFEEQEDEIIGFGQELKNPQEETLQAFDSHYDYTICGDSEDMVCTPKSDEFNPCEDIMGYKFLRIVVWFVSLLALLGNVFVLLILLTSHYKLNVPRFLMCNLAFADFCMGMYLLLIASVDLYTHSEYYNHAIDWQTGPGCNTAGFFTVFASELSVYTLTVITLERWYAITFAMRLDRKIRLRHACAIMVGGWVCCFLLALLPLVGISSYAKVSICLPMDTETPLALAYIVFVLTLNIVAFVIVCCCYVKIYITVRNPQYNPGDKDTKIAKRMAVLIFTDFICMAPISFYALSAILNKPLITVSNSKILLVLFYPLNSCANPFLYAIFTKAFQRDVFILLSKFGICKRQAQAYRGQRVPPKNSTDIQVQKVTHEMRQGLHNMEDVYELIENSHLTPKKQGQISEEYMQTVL

OCC1(CO)COCOC1
inactive: outcome [1] | outcome [2] | outcome [3] | Potency [4] | outcome [5] | outcome [6] | outcome [7] | outcome [8] | outcome [9] | outcome [10] | outcome [11] | Potency [12] | outcome [13] | outcome [14]

COS(=O)(=O)O
inactive: outcome [1] | outcome [2] | outcome [3] | Potency [4] | Potency [15] | outcome [16] | outcome [17] | outcome [5] | outcome [6] | outcome [8] | outcome [9] | outcome [10] | outcome [11] | Potency [12] | outcome [13] | outcome [14]

O=C1c2ccccc2C(=O)c2cc(Cl)ccc21
inactive: activation [18] 1.09% [at 8.39 µM] | cAMP activity change [1] 2.64% [at 8.39 µM] | activity change, negative = inhibition [2] -1.43% [at 8.39 µM] | activity change, negative = cytotoxicity [3] 1.35% [at 8.39 µM] | activity change, negative = cytotoxicity [16] -7.61% [at 8.39 µM] | activity change, negative = cytotoxicity [17] 13.3% [at 8.39 µM] | viability change, negative = cytotoxic [5] -4.61% [at 6.97 µM] | activity change, negative = cytotoxicity [6] 7.07% [at 6.97 µM] | activation [7] 1.62% [at 6.97 µM] | activity, negative = inhibition [8] -0.75% [at 4.65 µM] | activation [9] 0.0495% [at 5.23 µM] | activity change, negative = cytotoxicity [10] -0.0384% [at 8.39 µM] | caspase activation [11] -1.72% [at 8.39 µM] | activity change, negative = cytotoxicity [12] 9.78% [at 8.39 µM] | caspase-3/7 activation [13] -0.328% [at 8.39 µM] | activity change, negative = cytotoxicity [14] 3.18% [at 8.39 µM]

Cc1cccc(Cl)c1
inactive: outcome [1] | outcome [2] | outcome [3] | Potency [4] | Potency [15] | outcome [17] | outcome [5] | outcome [6] | outcome [7] | outcome [8] | outcome [10] | outcome [11] | Potency [12] | outcome [13] | outcome [14]

C=C(C)c1cccc(C(C)(C)N=C=O)c1
inactive: Potency [18] | outcome [1] | outcome [2] | outcome [3] | outcome [16] | outcome [17] | outcome [5] | outcome [6] | outcome [7] | outcome [10] | outcome [11] | Potency [12] | outcome [13] | outcome [14]

C=CC(=O)OCC1CCCO1 (stereo not drawn)
inactive: Potency [18] | outcome [1] | outcome [2] | outcome [3] | Potency [4] | outcome [16] | outcome [17] | outcome [5] | outcome [6] | outcome [9] | outcome [10] | outcome [11] | Potency [12] | outcome [13] | outcome [14]

Cc1cc(-c2ccccc2)nnc1NCCN1CCOCC1
inactive: Potency [18] | outcome [1] | outcome [2] | outcome [3] | Potency [4] | Potency [15] | outcome [16] | outcome [17] | outcome [5] | outcome [6] | outcome [7] | outcome [10] | outcome [11] | Potency [12] | outcome [13] | outcome [14]

CCCCCC/C=C/C(=O)OC
inactive: outcome [1] | outcome [2] | outcome [3] | Potency [4] | Potency [15] | outcome [17] | outcome [5] | outcome [6] | outcome [10] | outcome [11] | Potency [12] | outcome [13] | outcome [14]

Cc1c(N)cccc1Cl
inactive: Potency [18] | outcome [1] | outcome [2] | outcome [3] | outcome [16] | outcome [17] | outcome [5] | outcome [6] | outcome [8] | outcome [10] | outcome [11] | Potency [12] | outcome [13] | outcome [14]

CCCCCCCCCCCCCCC(=O)NC(CO)CCCCCCCCCCCCCC (stereo not drawn)
inactive: Potency [18] | outcome [1] | outcome [3] | Potency [4] | Potency [15] | outcome [16] | outcome [17] | outcome [5] | outcome [6] | outcome [8] | outcome [9] | outcome [10] | outcome [11] | outcome [13] | outcome [14]
